# HIV Env fusion: HIV envelope-mediated fusion inhibition. HeLa-JRFL Env/CEM21 cell fusion, luciferase. inhibition, % at 12.3 µM. 360,000 tested, 1.1% active;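 active = mean replicate inhibition score of at least 50 and every replicate individually at or above 50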
# ALR inh: human ALR oxidase inhibition via reduced H2O2. P55789. purified ALR, DTT oxidation, H2O2 HRP-luminol luminescence. inhibition, % (test concentration not listed). 290,000 tested, 3.8% active. AID 485317;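 active = mean replicate inhibition above about 79%, with every replicate also reaching it, limit read from the data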
# PglD DTNB: inhibitors of Campylobacter jejuni PglD acetyltransferase; 360,000 tested, 0.098% active; purified PglD enzyme, DTNB colorimetric CoA detection; inhibition, % at 12.5 µM; AID 602405; in the data active = inhibition above about 16%, passing the limit was not always enough
# F508del corr: correctors of CFTR F508del function in bronchial epithelial cells. CFBE cells, YFP halide quenching; stimulated with forskolin plus potentiator P3; % fluorescence drop versus neutral controls. activity (quench increase), % at 7.58 µM. 350,000 tested, 0.36% active;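 active = mean added fluorescence quench of at least 8% versus neutral control, with both replicates also reaching 8%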;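 also: cells transiently co-express mutant CFTR-F508del with the halide-sensitive YFP; corrector assay measuring rescue of mutant channel to the surface after 24 h compound exposure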
# NSD2 HMT inh: NSD2 (human) methyltransferase inhibition | O96028 | NSD2 peptide methylation, AlphaScreen, 120 min | inhibition, % at 12.5 µM | 310,000 tested, 0.54% active | AID 743445; in the data active = inhibition above about 50%
# CASP6 VEID inh: caspase-6 (human) enzyme inhibition; P55212; purified caspase-6, Z-VEID-R110 cleavage fluorescence; inhibition, % at 12.5 µM; 350,000 tested, 0.53% active;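 active = mean inhibition across replicates at least about 35%, with every replicate also reaching that limit, limit read from the data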
# Target sequence (P55212 24-179 limits assumed): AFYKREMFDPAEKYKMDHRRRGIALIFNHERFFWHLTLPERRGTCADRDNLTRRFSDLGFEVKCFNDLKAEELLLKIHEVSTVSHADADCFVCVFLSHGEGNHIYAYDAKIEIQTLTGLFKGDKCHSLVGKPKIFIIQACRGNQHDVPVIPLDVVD
# Target sequence (P55212 194-293 limits assumed): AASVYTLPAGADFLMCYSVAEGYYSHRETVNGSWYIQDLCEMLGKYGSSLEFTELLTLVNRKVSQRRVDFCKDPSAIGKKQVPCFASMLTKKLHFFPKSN
# Hits are given with their value; i = inactive; ? = inconclusive; nt = not tested or not shown; [ ] = remark or other dose. Only some compounds are listed: those with a hit (about 4.1% of all), similar ones and a draw of the others.
SMILES,HIV Env fusion,ALR inh,PglD DTNB,F508del corr,NSD2 HMT inh,CASP6 VEID inh
COc1ccc(C)cc1NC(=O)c1cc2c(CO)cnc(C)c2oc1=N,i,86,i,i,nt,i
COc1ccc(NC(=O)C=C(C)C)cc1Cl,nt,i,i,nt,nt,nt
CCOc1ccc(CCNC(=O)CCC(=O)c2cccs2)cc1OCC,i,i,i,i,i,i
O=C(C[C@H]1CC[C@H](NS(=O)(=O)c2cccc(F)c2)[C@@H](CO)O1)NCc1ccc2c(c1)OCO2,i,nt,i,i,nt,i
COc1ccc(NC2CCCN(C(=O)c3ccc4nc(C)c(C)nc4c3)C2)cc1OC (stereo unspecified),i,i,i,i,i,i
Cc1c(N=C/C=C/c2ccccc2)c(=O)n(-c2ccccc2)n1C,i,i,i,nt,i,nt
COc1ccccc1-c1cc(C(F)(F)F)nc(S(=O)(=O)CCCC(=O)N2CCCCC2C)n1 (stereo unspecified),i,97.7,i,nt,i,nt
OCCCNc1ncnc2scc(-c3ccc(Cl)cc3)c12,61.8,i,i,i,i,i
CCn1c(SCC(=O)Nc2ccccc2OC)nc(O)cc1=O,i,98,i,i,i,i
Fc1ccc(-c2csc(Nc3ccccn3)n2)cc1,i,i,i,i,i,i
C#Cc1ccc([C@@H]2C=C(C(=O)Nc3ccccc3)O[C@H](OCc3ccc(CO)cc3)C2)cc1,i,nt,i,i,nt,i
O=C(O)C1CCCCC1C(=O)Nc1nc(-c2ccc(Cl)s2)cs1 (stereo unspecified),i,i,nt,nt,i,46
CCO/C=C1\C(=O)N(c2ccccc2)C(=O)c2ccccc21,nt,i,i,nt,nt,nt
CCOC(=O)c1c(CSc2cccs2)n(C)c2cc(Br)c(O)c(CN(C)C)c12,85,99,i,i,i,i
COc1ccccc1N1CCN(c2nc(C)nc3c2oc2ccccc23)CC1,63,i,i,nt,i,nt
COc1ccc(NC2CCCN(C(=O)CCc3ccccc3F)C2)cc1 (stereo unspecified),i,99.8,i,i,i,i
Cc1ccc(C)c(OCCCC(=O)Nc2nccs2)c1,i,i,i,nt,i,nt
COc1ccc(C(=O)CSc2nnc(Cn3cnc4ccccc43)o2)cc1,106,i,i,nt,i,nt
C[C@H]1CCCCO[C@@H](CN(C)Cc2ccc(C(F)(F)F)cc2)[C@@H](C)CN([C@@H](C)CO)C(=O)c2cc(NC(=O)Nc3ccc(C(F)(F)F)cc3)ccc2O1,82[16.7 µM],nt,i,i,nt,nt
COc1cccc(C#Cc2cnc3c(c2)C(=O)N([C@@H](C)CO)C[C@H](C)[C@H](CN(C)C(C)=O)O3)c1,i,nt,i,i,nt,i
COCCNC(=O)c1cc(-c2ccc(-c3ccccc3)cc2)nc2ccccc12,i,i,i,9.9,i,i
CN1[C@@H]2c3ccc(/C=C/c4ccccc4)c(=O)n3C[C@@H]2[C@@H](CO)[C@@H]1C(=O)NC1CCC1,nt,nt,i,i,nt,nt
COc1cc(-c2nc3cnccn3c2Nc2ccc(C(C)C)cc2)ccc1O,nt,i,i,i,i,i
COc1ccc(S(=O)(=O)Nc2ccc3c(c2)C(=O)N([C@@H](C)CO)C[C@@H](C)[C@H](CN(C)S(=O)(=O)c2c(C)noc2C)OCCCC[C@H](C)O3)cc1,i,nt,i,i,nt,i
CN(C)C(=O)c1cccc(-c2ccccc2[C@@H]2[C@H](C#N)N(C(=O)C3CCC3)[C@H]2CO)c1,nt,nt,nt,i,nt,i
O=C(O)CCc1ccc(-c2cccs2)n1CCc1ccccc1,i,99,i,i,i,i
O=S(=O)(Nc1ccc(O)c(Sc2nc3ccccc3s2)c1)c1ccc(F)cc1,i,?,nt,nt,i,nt
COc1cc(C=NNC(=O)c2ccccc2-n2cccc2)ccc1O,nt,99,i,i,i,i
COCC(=O)OC1CCn2c1nc1c2C(=O)C(C)=C(NC(C)=O)C1=O (stereo unspecified),i,nt,nt,i,nt,99
